USP8 block: inhibitors of human USP8 deubiquitinase. AID 1645853. hit rate 4.2% among 47,000. inhibition, % at 20 µM. P40818. purified USP8, Ub-rhodamine cleavage fluorescence, 30 min
USP17 inh: blocks human USP17 ubiquitin-rhodamine cleavage. AID 1645855. inhibition, % at 50 µM. hit rate 6.5% among 47,000. purified USP17, Ub-rhodamine cleavage fluorescence, 3 h
USP28 inh: inhibitors of human USP28 deubiquitinase | inhibition, % at 25 µM | hit rate 3% among 47,000 | AID 1645857 | Q96RU2 | purified USP28, Ub-rhodamine cleavage fluorescence, 30 min
USP10 block: human USP10 deubiquitinase inhibition. Q14694. purified USP10, Ub-rhodamine fluorescence, 60 min. inhibition, % at 20 µM. hit rate 1.1% among 47,000
Target sequence (Q14694 whole entry, looked up): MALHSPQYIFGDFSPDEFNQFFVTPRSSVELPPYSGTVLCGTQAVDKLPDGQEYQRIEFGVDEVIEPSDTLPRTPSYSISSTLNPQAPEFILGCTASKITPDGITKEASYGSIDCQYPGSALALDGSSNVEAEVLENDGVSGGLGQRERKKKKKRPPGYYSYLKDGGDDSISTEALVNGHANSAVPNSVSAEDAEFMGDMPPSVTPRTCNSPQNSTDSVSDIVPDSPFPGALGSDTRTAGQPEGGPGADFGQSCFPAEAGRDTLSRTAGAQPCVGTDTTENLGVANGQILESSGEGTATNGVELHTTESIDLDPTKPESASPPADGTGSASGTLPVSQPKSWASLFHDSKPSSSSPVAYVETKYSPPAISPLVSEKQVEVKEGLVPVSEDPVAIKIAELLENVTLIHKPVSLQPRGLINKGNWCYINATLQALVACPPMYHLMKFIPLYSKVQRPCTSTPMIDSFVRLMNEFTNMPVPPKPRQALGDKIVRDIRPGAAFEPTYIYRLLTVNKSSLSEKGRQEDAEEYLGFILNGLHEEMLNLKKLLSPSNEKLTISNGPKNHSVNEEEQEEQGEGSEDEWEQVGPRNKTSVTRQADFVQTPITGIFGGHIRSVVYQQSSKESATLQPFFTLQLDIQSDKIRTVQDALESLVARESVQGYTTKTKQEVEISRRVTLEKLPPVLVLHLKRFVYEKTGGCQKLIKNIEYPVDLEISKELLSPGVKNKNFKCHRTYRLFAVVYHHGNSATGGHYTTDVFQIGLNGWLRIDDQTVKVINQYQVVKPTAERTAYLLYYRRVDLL
USP30 block: human USP30 deubiquitinase inhibition; Q70CQ3; purified USP30, Ub-rhodamine cleavage fluorescence; AID 1645860; inhibition, % at 25 µM; hit rate 5.3% among 47,000
Active calls of the source: *. Compounds with a hit are over-represented: about 14% of the library has one in this group of screens. Rule as the data show it: active = inhibition above about 30%; inactive = the rest.

SMILES	USP8 block	USP17 inh	USP28 inh	USP10 block	USP30 block
O=C1N(Cc2ccc(F)cc2)CCN1c1ccc2c(c1)OCO2	12.4	11.0	48.3*	4.0	20.0
Cc1c(Cl)cccc1NC(=O)Cn1c(=O)c2ccccc2n2nncc12	-6.3	50.4*	-30.7	-3.3	-109.4
COc1ccc(OC)c(NC(=O)c2cc3c(OC)cccc3[nH]2)c1	-7.8	7.1	0.0	-6.8	-45.2
Clc1ccc(CN=C(Nc2ccccc2)NC2CC2)c(Cl)c1	11.0	5.4	24.7	-0.6	30.8*
COc1ccc(CNC(=O)[C@H](C)N2C(=O)N3CCc4c([nH]c5ccc(OC)cc45)[C@@]3(C)C2=O)cc1	17.0	50.2*	32.7*	15.4	-41.8
CC1CCN(C(=O)Nc2cccc(C#N)c2)Cc2nc3ccccc3n21 (centres undefined)	9.2	1.8	7.4	0.1	4.7
Cc1oncc1C(=O)N1CC[C@H]2CO[C@H](CN3CCOCC3)[C@H]2C1	-140.9	6.2	17.3	-0.1	30.2*
CCCN1CCN(CCCNC(=O)c2[nH]nc3c2COc2ccccc2-3)CC1	-13.0	-4.0	-1.6	0.0	-14.7
CC(C)CC1NC(=O)C(NC(=O)c2ncccc2O)C(C)OC(=O)C(c2ccccc2)N(C)C(=O)C(C)NC(=O)C(C(C)C(C)C)N(C)C(=O)CN(C)C(=O)C2CCCN2C1=O (centres undefined)	0.0	-10.7	-0.1	-5.8	0.0
O=C(CCCCCn1c(=O)[nH]c2ccccc2c1=O)NCCc1ccc(Cl)cc1	48.2*	16.4	7.7	1.0	22.2
COc1ccc(CCNC(=O)c2ccc(Cn3c(=O)c4ccccc4n(CC(=O)Nc4cc(C)[nH]n4)c3=O)cc2)cc1OC	1.3	66.4*	8.5	4.4	64.7*
Cc1ccc2[nH]c(=O)c(CN(Cc3cccnc3)S(=O)(=O)c3ccccc3)cc2c1	0.2	-7.0	-4.1	0.0	9.9
O=C(COc1ccccc1-c1nnc(-c2ccccc2)o1)NCCc1ccco1	86.1*	34.6*	4.5	19.1	-38.0
Cc1ccc(-c2csc3ncn(Cc4ccco4)c(=O)c23)cc1	-1.3	29.7	32.0*	3.8	8.7
Cc1ccc(C(=O)N2CCC3(CC2)OC(=O)N(C)c2ccccc23)cc1	8.0	5.0	5.8	-2.0	18.7
COc1ccc(Nc2ncc(C(=O)Nc3ccc(Oc4ccccc4)cc3)c3ccccc23)cc1	19.8	19.4	14.3	7.7	67.9*
COc1cc(NC(=O)c2cc(-c3ccncc3)n(-c3ccc(F)cc3)n2)cc(OC)c1	5.3	10.3	70.6*	3.6	14.1
O=S(=O)(NCc1ccccn1)c1ccc(Cc2ncc(C(F)(F)F)cc2Cl)s1	-19.4	-17.6	-16.8	-0.4	-20.1
Cc1ccc(NC(=O)CC(NCCc2ccccc2)C(=O)O)cc1 (centres undefined)	-0.4	-7.0	-8.5	0.1	4.0
O=C(Nc1cccc(C(F)(F)F)c1)c1ccccc1Cc1ccccc1	18.0	35.2*	25.7	15.8	18.1
CNC(=O)[C@@H]1C[C@@H]2CN(S(=O)(=O)c3ccccc3)CCN2[C@@]12C(=O)Nc1ccccc12	16.3	0.7	3.6	0.0	14.3
CCc1nc(CN2CCOC(C)(C(=O)N3CCOCC3)C2)c(C)[nH]1 (centres undefined)	9.6	6.6	6.1	-1.6	30.1*
CN([C@H]1CC[C@@]2(C)C[C@H](c3ccccc3)C[C@](C)(O2)[C@@H]1O)S(C)(=O)=O	23.9	14.4	7.1	-8.1	13.1
CC(C)c1cnn2c(NCc3ccccc3)cc(NCCCCCCN)nc12	3.0	-7.9	40.1*	3.0	37.4*
COc1ccc(NS(=O)(=O)c2ccc(O)c([N+](=O)[O-])c2)cc1S(=O)(=O)N1CCCCC1	-26.9	-9.4	3.8	1.3	-57.4
SMILES	USP8 block	USP17 inh	USP28 inh	USP10 block	USP30 block
COc1cc(C(=O)Nc2ncc3c(n2)CC(c2ccc(C)cc2)CC3=O)cc(OC)c1OC (centres undefined)	-9.0	-9.6	-4.3	1.9	-0.6
COc1ccc([N+](=O)[O-])cc1C1N(c2ccccc2)CCN1c1ccccc1	-16.3	31.1*	2.2	0.8	2.9
COc1ccc2[nH]c3c(c2c1)CCN1C(=O)N(c2ccccc2C(=O)NCc2ccccc2)C(=O)[C@]31C	1.6	61.0*	17.9	-0.7	22.5
CCOc1ccccc1NC(=O)CCn1cnc2ccccc2c1=O	-109.5	-25.8	8.4	2.9	10.1
COCCN1C[C@H]2CCN(C(=O)c3ccn[nH]3)CC[C@H]2S1(=O)=O	-208.0	-48.1	-20.7	-4.4	-14.1
Cc1cccc(CN2Cc3ccnn3CC(c3nc(C)no3)C2)n1 (centres undefined)	-55.8	-26.8	-5.3	1.6	-58.9
NC(=O)c1ccc(NC(=O)c2cnn(Cc3ccccc3)c2)cc1	0.6	37.8*	8.4	-2.6	15.4
CS(=O)(=O)c1ccc(C(=O)N(CCc2ccccc2)C2CCN(Cc3cccc(C#N)c3)CC2)cc1	0.2	-13.7	-4.0	-2.7	-8.8
Cc1ccc(Cc2nc(-c3ccc(=O)[nH]c3)no2)cc1	-4.4	0.0	91.2*	1.0	-3.1
CCOC(=O)C1=C(CN2CCN(c3ccc(F)cc3)CC2)NC(=O)NC1c1ccc(OC)cc1 (centres undefined)	-3.7	35.6*	-2.1	-0.1	34.0*
